Compound activity as filed in PubChem BioAssay.
MEP2-GFP yeast – modulators of TOR pathway MEP2-GFP in S. cerevisiae; S. cerevisiae MEP2-GFP strain, flow cytometry GFP, 3 h; 100% = DMSO control level; GFP response vs DMSO, % at 10 µM; 0.51% of 330,000 active; AID 2016;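 active means GFP response versus DMSO above a set limit, roughly screen mean plus 3 SD, cut at about 180% in these data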;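 further: median GFP fluorescence of the barcode-gated MEP2-GFP cells per well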
RPL19A TOR yeast – yeast TOR pathway RPL19A-GFP modulation; 0.3% of 330,000 active; percent response vs DMSO, % at 10 µM; AID 2025; S. cerevisiae RPL19A-GFP strain, flow cytometry, 3 h; stronger effect = lower value;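 active means percent response vs DMSO below 50%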;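 further: median channel GFP fluorescence of the barcoded RPL19A-GFP strain; ratio of sample median GFP to plate DMSO average so 100% = DMSO; lower means less RPL19A-GFP as with rapamycin TOR inhibition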
AGP1-GFP MLPCN – yeast TOR pathway AGP1-GFP modulation; S. cerevisiae AGP1-GFP multiplex flow cytometry, 3 h; GFP as percent of DMSO wells; GFP response vs DMSO, % at 10 µM; 0.02% of 320,000 active; AID 2066;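 active means GFP response relative to DMSO above a set limit, near screen average plus 3 SD, cut at about 150% in these data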;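 further: median GFP channel fluorescence of the gated AGP1 strain per well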
LAP4 TOR yeast – modulators of TOR pathway LAP4-GFP in S. cerevisiae | S. cerevisiae LAP4-GFP multiplex, flow cytometry GFP, 3 h; median GFP as percent of DMSO wells | GFP response vs DMSO, % at 10 µM | 0.34% of 320,000 active | AID 2023;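 active means GFP response vs DMSO above a set limit, about the screen mean plus 3 SD, cut at about 150% in these data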
CIT2 TOR yeast – yeast TOR pathway CIT2-GFP modulation. S. cerevisiae CIT2-GFP strain, flow cytometry, 3 h; 100 means same as DMSO wells. GFP response vs DMSO, % at 10 µM. 0.065% of 320,000 active;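 active means GFP response relative to DMSO above a set limit, near the screen mean plus 3 SD, cut at about 150% in these data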;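 further: ratio of well median GFP fluorescence to mean of DMSO wells on the plate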
LAP4-GFP pick2 – yeast LAP4-GFP modulation, second cherry pick | shares compounds with LAP4 TOR yeast | S. cerevisiae LAP4-GFP strain, flow cytometry GFP, 3 h | GFP response vs DMSO, % at 10 µM | 20% of 590 active | AID 2621;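 active means GFP signal as percent of the solvent control above about 150%, meaning raised reporter expression, limit read from the data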;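 further: ratio of well median GFP fluorescence to plate DMSO mean so 100% = DMSO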
MEP2 cherry2 – reconfirmed MEP2-GFP TOR pathway modulator in yeast; S. cerevisiae MEP2-GFP strain, flow cytometry GFP, 3 h; 10% of 590 active; shares compounds with LAP4 TOR yeast; AID 2622; GFP response vs DMSO, % at 10 µM;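 active means GFP signal above 150% of the solvent control wells, that is a rise of more than half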;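 further: median channel GFP fluorescence of all gated yeast cells per well; ratio of median GFP to plate DMSO average so 100% = DMSO level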
RPL19A GFP CP2 – second confirmation of modulators of TOR reporter RPL19A-GFP in yeast. shares compounds with LAP4 TOR yeast. S. cerevisiae RPL19A-GFP strain, flow cytometry GFP, 3 h; stronger effect = lower value; 100% means same as DMSO wells. GFP response vs DMSO, % at 10 µM. 3% of 590 active. AID 2623;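 active means under 65% GFP response relative to DMSO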;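 further: median GFP channel fluorescence per well over the all cells gate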
CIT2-GFP pick2 – second confirmation of modulators of TOR reporter CIT2-GFP in yeast | 8% of 590 active | S. cerevisiae CIT2-GFP strain, flow cytometry GFP, 3 h; DMSO control wells read 100% | GFP response vs DMSO, % at 10 µM | shares compounds with LAP4 TOR yeast;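 active means GFP response vs DMSO above about 150%, limit read from the data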;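 further: median green fluorescence per well over all gated yeast cells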
AGP1-GFP pick2 – reconfirmed modulator of AGP1-GFP TOR reporter in yeast; shares compounds with LAP4 TOR yeast; S. cerevisiae AGP1-GFP strain, flow cytometry GFP, 3 h; percent response vs DMSO, % at 10 µM; 590 tested, under 10 active;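 active means over 150 percent of DMSO response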;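 further: median GFP channel fluorescence over all cells without mother daughter split; sample median GFP divided by mean DMSO control so 100% equals DMSO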
s288c autofluor – yeast s288c autofluorescence artifact, counter-screen | shares compounds with LAP4 TOR yeast | 610 tested, under 10 active | S. cerevisiae s288c, 520 nm autofluorescence, flow cytometry, 3 h; stronger effect = higher value; zero means same as solvent-only cells | fluorescence change (kMESF span) at 33 µM;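 active means fluorescence span over the dose series, or activity score, above about 33, limit read from the data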
s288c autofl DR – yeast s288c autofluorescence artifact in dose response | 110 tested, under 10 active | fluorescence change (span) at 33 µM | AID 488829 | shares compounds with LAP4 TOR yeast | S. cerevisiae s288c parental, compound autofluorescence, flow cytometry, 3 h;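 active means fluorescence change span, or the activity score built from it, above 25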
TORC1 bypass gr – compounds blocking wildtype yeast growth but not TORC1 bypass cells; growth rating (0-3) at 30 µM; 120 tested, under 10 active; shares compounds with LAP4 TOR yeast; S. cerevisiae BY4741 spot growth rating, 48-72 h; stronger effect = lower value; AID 504456;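 active means growth rating at most 1 for wild type yeast while the TORC1 bypass strain still grows fully, rated 3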
An asterisk follows results filed as active. Only some compounds are listed: those with a hit (about 0.89% of all), similar ones and a draw of the others.

Results for O=C1C(Cl)=C(NCCc2ccccc2)C(=O)N1CCc1ccccc1 ?
MEP2-GFP yeast: 90; RPL19A TOR yeast: 91; AGP1-GFP MLPCN: 91; LAP4 TOR yeast: 96; CIT2 TOR yeast: 82; s288c autofluor: 0.1

Results for CC(=O)N[C@@H](Cc1c[nH]c2ccccc12)C(=O)OCc1cc(C(F)(F)F)cc(C(F)(F)F)c1 ?
MEP2-GFP yeast: 166; RPL19A TOR yeast: 79; AGP1-GFP MLPCN: 113; LAP4 TOR yeast: 160*; CIT2 TOR yeast: 101; LAP4-GFP pick2: 100; MEP2 cherry2: 101; RPL19A GFP CP2: 99; CIT2-GFP pick2: 100; AGP1-GFP pick2: 97

Results for O=C(NCc1ccccc1)N1CCC(CO)(CCc2ccccc2)CC1 ?
MEP2-GFP yeast: 109; RPL19A TOR yeast: 100; AGP1-GFP MLPCN: 117; LAP4 TOR yeast: 121; CIT2 TOR yeast: 113

Results for O=C(Cn1cnc2ccccc2c1=O)NCCC(=O)Nc1ccc2c(c1)OCO2 ?
MEP2-GFP yeast: 114; RPL19A TOR yeast: 113; AGP1-GFP MLPCN: 119; LAP4 TOR yeast: 107; CIT2 TOR yeast: 109

What do the screens show for `O=C1CC(c2ccccc2)=NN1c1nc(-c2ccccc2)cs1`?
MEP2-GFP yeast: 100; RPL19A TOR yeast: 63; AGP1-GFP MLPCN: 40; LAP4 TOR yeast: 79; CIT2 TOR yeast: 62; LAP4-GFP pick2: 149; MEP2 cherry2: 213*; RPL19A GFP CP2: 81; CIT2-GFP pick2: 145; AGP1-GFP pick2: 77; s288c autofluor: 2.2

What do the screens show for `O=C(O)c1nn(-c2ccccc2C(F)(F)F)cc1O`?
MEP2-GFP yeast: 93; RPL19A TOR yeast: 98; AGP1-GFP MLPCN: 99; LAP4 TOR yeast: 95; CIT2 TOR yeast: 105

Results for Cc1c(C(=O)Nc2ccc3c(c2)OCCO3)sc2ncnc(N3CCCCC3C)c12 (configuration not stated) ?
MEP2-GFP yeast: 92; RPL19A TOR yeast: 91; AGP1-GFP MLPCN: 85; LAP4 TOR yeast: 96; CIT2 TOR yeast: 84

Results for Nc1nc(N)c2nc(-c3ccccc3)c(N)nc2n1 ?
MEP2-GFP yeast: 332*; RPL19A TOR yeast: 61; AGP1-GFP MLPCN: 44; LAP4 TOR yeast: 115; CIT2 TOR yeast: 116; LAP4-GFP pick2: 97; MEP2 cherry2: 98; RPL19A GFP CP2: 98; CIT2-GFP pick2: 93; AGP1-GFP pick2: 99

What do the screens show for `CC1(C)CC(=O)C=C(C(=O)N2CCCC(C(=O)c3cccc(C(F)(F)F)c3)C2)O1` (configuration not stated)?
MEP2-GFP yeast: 94; RPL19A TOR yeast: 100; AGP1-GFP MLPCN: 84; LAP4 TOR yeast: 83; CIT2 TOR yeast: 87

How did COCCNc1nc(C)cc(-c2cc(C(=O)NC3CCCC3)on2)n1 do in these assays?
MEP2-GFP yeast: 82; RPL19A TOR yeast: 88; AGP1-GFP MLPCN: 82; LAP4 TOR yeast: 134; CIT2 TOR yeast: 88

Results for CN(Cc1cccnc1)C(=O)Cc1ccc(NS(=O)(=O)c2cccc(C(F)(F)F)c2)cc1 ?
MEP2-GFP yeast: 106; RPL19A TOR yeast: 106; AGP1-GFP MLPCN: 94; LAP4 TOR yeast: 90; CIT2 TOR yeast: 112

What do the screens show for `COc1cccc2sc(Nc3nc(-c4ccccn4)cs3)nc12`?
MEP2-GFP yeast: 100; RPL19A TOR yeast: 66; AGP1-GFP MLPCN: 87; LAP4 TOR yeast: 169*; CIT2 TOR yeast: 73; s288c autofluor: 0.81

Results for CCN(CC)c1ccc2cc(-c3nnc(-c4ccccc4)o3)c(=O)oc2c1 ?
MEP2-GFP yeast: 95; RPL19A TOR yeast: 89; AGP1-GFP MLPCN: 81; LAP4 TOR yeast: 97; CIT2 TOR yeast: 83

How did CCc1ccc2c(c1)/C(=C/C(=O)c1cccs1)C(=O)N2 do in these assays?
MEP2-GFP yeast: 95; RPL19A TOR yeast: 81; AGP1-GFP MLPCN: 80; LAP4 TOR yeast: 169*; CIT2 TOR yeast: 76; s288c autofluor: 0.11

Results for Cc1ccc(C(=O)Oc2oc(-c3ccccc3)nc2C=Nc2ccc(N(C)C)cc2)cc1 ?
MEP2-GFP yeast: 94; RPL19A TOR yeast: 104; AGP1-GFP MLPCN: 95; LAP4 TOR yeast: 101; CIT2 TOR yeast: 91; s288c autofluor: 1

Results for O=C1C2C3C=CC(CO)(O3)C2C(=O)N1c1ccccc1-c1ccccc1 (configuration not stated) ?
MEP2-GFP yeast: 111; RPL19A TOR yeast: 84; AGP1-GFP MLPCN: 78; LAP4 TOR yeast: 194*; CIT2 TOR yeast: 77; s288c autofluor: 4.9

What do the screens show for `CCCOc1ccc(CNC(=O)c2ccc3c(c2)N(CC)CCS3)cc1`?
MEP2-GFP yeast: 97; RPL19A TOR yeast: 100; AGP1-GFP MLPCN: 103; LAP4 TOR yeast: 103; CIT2 TOR yeast: 101

How did CCOC(=O)c1cc2c(=O)n3cccc(C)c3nc2n(CC(C)C)c1=NC(=O)c1ccco1 do in these assays?
MEP2-GFP yeast: 100; RPL19A TOR yeast: 90; AGP1-GFP MLPCN: 103; LAP4 TOR yeast: 107; CIT2 TOR yeast: 90

Results for CC1CN(C(=O)Cn2cc(S(=O)(=O)CC(=O)N3CCOCC3)c3ccccc32)CC(C)O1 (configuration not stated) ?
MEP2-GFP yeast: 114; RPL19A TOR yeast: 105; AGP1-GFP MLPCN: 117; LAP4 TOR yeast: 98; CIT2 TOR yeast: 163*; LAP4-GFP pick2: 103; MEP2 cherry2: 100; RPL19A GFP CP2: 102; CIT2-GFP pick2: 102; AGP1-GFP pick2: 100

How did CCN(CC(=O)Nc1c(F)cccc1F)C(=O)COc1cccc2c1OC(C)(C)C2 do in these assays?
MEP2-GFP yeast: 83; RPL19A TOR yeast: 83; AGP1-GFP MLPCN: 108; LAP4 TOR yeast: 185*; CIT2 TOR yeast: 78; LAP4-GFP pick2: 96; MEP2 cherry2: 98; RPL19A GFP CP2: 100; CIT2-GFP pick2: 106; AGP1-GFP pick2: 102

Results for CNc1nc(N)cc(Oc2cccc(Cl)c2)n1 ?
TORC1 bypass gr: 3
